Among the data in PubChem BioAssay are composite z-score and z-score values, retold here.

Structures are written as SMILES. Calls of active or inactive are those of the source.

In the first test the test system is Neuregulin-1 EGF-like domain. The experiment in a line: small molecules binding NRG1 EGF domain – biochemical, small-molecule microarray, 635 nm fluorescence, primary screen (AID 1081).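 Further: binding of the protein to compounds printed on small-molecule microarray slides.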 Conditions: higher = more signal.
In turn, `O=C1NCC(=O)N2[C@@H]1C[C@@H](C(=O)O)[C@H]2c1cccc(OCCO)c1` gave a composite z-score of 1.53. Same read-out and setting: the value for `COCCOC(=O)N1C(=O)[C@@]2(c3cc(C#CC4(O)CCCCCC4)ccc31)[C@H](c1ccc(O)cc1)N1[C@H](c3ccccc3)[C@H](c3ccccc3)OC(=O)[C@H]1[C@@H]2C(=O)Nc1nc2ccccc2s1` was 1.02; that for `COCCOC(=O)N1C(=O)[C@@]2(c3cc(C#CCNC(N)=O)ccc31)[C@H](C(=O)NC[C@H](O)c1ccccc1)[C@H]1C(=O)O[C@H](c3ccccc3)[C@H](c3ccccc3)N1[C@@H]2c1ccccc1OCCO` was 1.09; that for `O=C(NCc1ccccc1)[C@@]1(CCS(=O)(=O)c2ccccc2)N=C(c2ccc(OCCCO)cc2)O[C@H]1c1ccccc1` was 1.19.

Test system in a further test: not listed separately
The experiment in a line: FRG1 expression reporter modulators in myotubes – cell-based, C2C12 myotubes, firefly/Renilla luciferase, luminescence, FRG1 inhibition for FSHD, primary screen (AID 1084). The note with it: FRG1 promoter luciferase, higher = more signal, called active from +8 up or from −8 down.
With `CN1C(=O)C2C=CC(C(O)c3cc(C(F)(F)F)cc(C(F)(F)F)c3)N(N3CCCCC3)C2C1=O` (stereo not drawn), the z-score was 0.215 (inactive). In the case of `CC(C)[C@@H](CO)NC(=O)[C@H]1[C@@H](c2ccccc2)N(c2ccccc2)O[C@@H]1C`, the z-score is -0.579 (inactive).

In the case of `COc1cc2c(cc1O)C(C1CC1)N(Cc1cc3c(cc1Br)OCO3)CC2` (stereo not drawn), the z-score is 1.21 (inactive). Same read-out and setting: the value for `C=CCNC(=O)[C@H]1[C@@H]2C(=O)O[C@@H](c3ccccc3)[C@@H](c3ccccc3)N2[C@@H](c2ccccc2OCCO)[C@]12C(=O)Nc1ccc(C#CC3=CCCCC3)cc12` was -2.87 (inactive). Regarding `O=C1C2C=CC(C(O)c3ccc(F)cc3)N(Nc3ccccc3F)C2C(=O)N1c1ccccc1` (stereo not drawn), the z-score was -1.43 (inactive). Still for that read-out and setting: the value for `COc1cc(OC)c(C(O)C2C=CC3C(=O)NC(=O)C3N2Nc2ccc(Cl)cc2Cl)cc1Br` (stereo not drawn) was 0.809 (inactive); that for `COc1cc2c(cc1O)C=[N+](Cc1cccc(OC(F)(F)F)c1)CC2` was -0.886 (inactive). Take `COc1ccc([Si](C)(C)[C@H]2[C@H](CC(=O)N3Cc4ccccc4C[C@H]3CO)O[C@@]3(C(=O)N(Cc4ccc(N5CCC5=O)cc4)c4ccccc43)[C@@H]2C)cc1`: the z-score was -4.57 (inactive). In the case of `Cc1ccc(S[C@]2(C(=O)NCCN3CCOCC3)CC(=O)N(Cc3ccccc3)[C@@H]2c2ccc(CO)cc2I)cc1`, the z-score was -0.456 (inactive).

For the molecule `COCCOC(=O)N1C(=O)[C@@]2(c3cc(C#Cc4ccc(OC)cc4)ccc31)[C@H](C(N)=O)[C@H]1C(=O)O[C@H](c3ccccc3)[C@H](c3ccccc3)N1[C@@H]2c1ccccc1OCCO`, the z-score was -1.26 (inactive). The same measure, in the same setting: the value for `[N-]=[N+]=NCc1ccccc1C[C@]1(C(=O)NCC(O)CO)N=C(c2ccc(OCCCO)cc2)O[C@H]1c1ccccc1` (stereo partly drawn) was -0.938 (inactive).

For the molecule `C#CCN(Cc1ccccc1Br)C(/C=C/c1ccccc1)CO` (stereo not drawn), the z-score was -1.83 (inactive). The same measure, in the same setting: the value for `C#CCN(CC=C(C)C)[C@H](CO)c1ccccc1` was -0.154 (inactive). In the case of `COc1ccc([Si](C)(C)[C@H]2[C@H](CCO)O[C@@]3(C(=O)N(Cc4ccc(N5C(=O)COc6ccccc65)cc4)c4ccccc43)[C@@H]2C)cc1`, the z-score is -3.99 (inactive). Regarding `CO[C@H]1O[C@H](CO)[C@@H](OC(=O)Nc2ccc(Br)cc2)[C@H](OC(=O)c2cc3ccccc3[nH]2)[C@H]1OC(=O)c1cc2ccccc2[nH]1`, the z-score is -0.483 (inactive). As for `CN1C(=O)C2C=CC(C(O)c3ccccc3)N(Nc3ccccc3)C2C1=O` (stereo not drawn), the z-score is 0.527 (inactive).

As for `COC(=O)[C@@]1(Cc2ccc(F)cc2)[C@H]2c3cc(C(=O)N4CCCC4)n(Cc4ccc(C)o4)c3C[C@H]2CN1C(=O)c1ccccc1`, the z-score was 1.62 (inactive). The same measure, in the same setting: as for `CCCCC(=C=CC[C@@H](O)c1ccccc1OCCO)CCO`, the figure is 0.0128 (inactive); as for `CC(=O)N1Cc2ccccc2C[C@@]2(COC(c3ccc(OCCCO)cc3)=N2)C1=O`, -0.41 (inactive). Still for that read-out and setting: the value for `C[C@]1(C(=O)NC2CC2)c2ccccc2C(=O)N(Cc2cc(C(F)(F)F)cc(C(F)(F)F)c2)[C@H]1c1ccc(CO)cc1` was -0.583 (inactive); that for `CCCC[C@@H]1C[C@H]1[C@@H](NC(=O)c1ccco1)c1ccc(C(=O)OC)cc1` was -0.0679 (inactive). Same read-out and setting: the value for `C[C@@]1([C@@H](NC(=O)c2ccccc2)c2ccc(-c3ccccc3)cc2)C[C@H]1C1CCCCC1` was 2.09 (inactive); that for `COCCOC(=O)N1C(=O)[C@@]2(c3cc(C#CC4=CCCCC4)ccc31)[C@H](c1ccc(O)cc1)N1[C@H](c3ccccc3)[C@H](c3ccccc3)OC(=O)[C@H]1[C@@H]2C(N)=O` was 0.189 (inactive); that for `O=C1C2C=CC(C(O)C(c3ccccc3)c3ccccc3)N(n3cnnc3)C2C(=O)N1Cc1ccccc1` (stereo not drawn) was 0.266 (inactive).
